This note sets out measurements from PubChem BioAssay (EPA / NIEHS).

Where “and” joins values, the source holds several entries; their conditions need not be identical. Identical values can stand only once. The source holds several records for some structures; these can differ, active in one and inactive in another. Calls of active or inactive are those of the source. The calls were made as follows: active = hit-call score of the fitted dose curve at least 0.9, where 1 is the maximum; inactive = score below 0.9.

Read-out in experiment [1]: Monocyte Chemoattractant Protein-1 (MCP1), CCL2 (gene 6347)
The experiment is described as follows: BSK_LPS_MCP1: BioMAP Diversity Plus: LPS Assay for Monocyte Chemoattractant Protein-1 (MCP1) Biomarker Activity (AID 2283081). Conditions: primary human HUVEC with PBMC; actives raise or lower the signal. The essentials:
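Human umbilical vein endothelial cells co-cultured with PBMC, LPS-stimulated; secreted MCP-1 measured by ELISA 24 h after compound addition. Bidirectional curve fitting against DMSO baseline; SRB total-protein staining in parallel cultures for cytotoxicity.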

Experiment [2] is described as follows: BSK_LPS_PGE2: BioMAP Diversity Plus: LPS Assay for Prostaglandin E2 (PGE2) Biomarker Activity (AID 2283082). Conditions: primary human HUVEC with PBMC; actives raise or lower the signal. The essentials: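 Compounds were added to the LPS co-culture of endothelium and PBMC, and PGE2 was measured by ELISA after 24 h. Responses in either direction were fitted with DMSO as baseline.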

Read-out in experiment [3]: Macrophage colony-stimulating factor (MCSF), CSF1 (gene 1435)
As to the kind of experiment: BSK_LPS_MCSF: BioMAP Diversity Plus: LPS Assay for Macrophage colony-stimulating factor (MCSF) Biomarker Activity (AID 2283083). The settings on record: primary human HUVEC with PBMC; actives raise or lower the signal. The procedure, abridged:
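HUVEC–PBMC co-culture, M-CSF measured by ELISA 24 h after chemical dosing. Fitted in both directions relative to DMSO as negative control; overt cytotoxicity assessed by SRB total-protein staining in parallel cultures.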

Read-out in experiment [4]: Tissue Factor, F3 (gene 2152)
The experiment is described as follows: BSK_LPS_TissueFactor: BioMAP Diversity Plus: LPS Assay for Tissue Factor Biomarker Activity (AID 2283084). Conditions: primary human HUVEC with PBMC; actives raise or lower the signal. The essentials:
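Human umbilical vein endothelial cells co-cultured with PBMC were dosed with compound. Cell-surface CD142 was measured by ELISA 24 h later. Activity was fitted bidirectionally against DMSO, with SRB total-protein staining in parallel cultures for cytotoxicity.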

Read-out in experiment [5]: Tumor necrosis factor (Homo sapiens) (UniProt P01375)
The experiment is described as follows: BSK_LPS_TNFa: BioMAP Diversity Plus: LPS Assay for Tumour Necrosis Factor alpha (TNFa) Biomarker Activity (AID 2283085). The settings on record: primary human HUVEC with PBMC; actives raise or lower the signal. The procedure, abridged:
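Cells (umbilical vein endothelium plus peripheral blood mononuclear cells) were dosed with chemical, incubated 24 h, then TNFa was quantified by ELISA; values derive from bidirectional fitting with DMSO as baseline.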

Read-out in experiment [6]: Vascular cell adhesion molecule 1 (VCAM1), VCAM1 (gene 7412)
As to the kind of experiment: BSK_LPS_VCAM1: BioMAP Diversity Plus: LPS Assay for Vascular cell adhesion molecule 1 (VCAM1) Biomarker Activity (AID 2283086). The settings on record: primary human HUVEC with PBMC; actives raise or lower the signal. The procedure, abridged: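 Cells are dosed in an LPS-stimulated endothelial/mononuclear co-culture and, after 24 h, VCAM-1 is quantified by ELISA. Activity in either direction is fitted relative to the DMSO negative control.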

Read-out in experiment [7]: CD38, CD38 (gene 952)
The experiment is described as follows: BSK_SAg_CD38: BioMAP Diversity Plus: SAg Assay for CD38 Biomarker Activity (AID 2283087). Conditions: primary human HUVEC with PBMC; actives raise or lower the signal. The essentials: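 CD38 quantified by ELISA (fluorescence) in a superantigen-activated endothelial cell–PBMC co-culture at 24 h post-dose. Activity fitted in both directions relative to DMSO; parallel SRB and Alamar Blue cytotoxicity read-outs.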

Read-out in experiment [8]: CD40, CD40 (gene 958)
As to the kind of experiment: BSK_SAg_CD40: BioMAP Diversity Plus: SAg Assay for CD40 Biomarker Activity (AID 2283088). The settings on record: primary human HUVEC with PBMC; actives raise or lower the signal. The essentials: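 HUVEC plus PBMC co-culture, superantigen-activated, with CD40 read by ELISA 24 h after dosing. Curves fitted in both directions against DMSO. Overt cytotoxicity checked by parallel SRB total-protein staining.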

Read-out in experiment [9]: CD69, CD69 (gene 969)
As to the kind of experiment: BSK_SAg_CD69: BioMAP Diversity Plus: SAg Assay for CD69 Biomarker Activity (AID 2283089). The settings on record: primary human HUVEC with PBMC; actives raise or lower the signal. The essentials:
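Primary human vascular co-culture (umbilical vein endothelium with peripheral blood mononuclear cells) exposed to test chemical for 24 h. CD69 levels quantified by fluorescence ELISA; DMSO served as negative control for bidirectional fitting.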

Read-out in experiment [10]: Monocyte Chemoattractant Protein-1 (MCP1), CCL2 (gene 6347)
As to the kind of experiment: BSK_SAg_MCP1: BioMAP Diversity Plus: SAg Assay for Monocyte Chemoattractant Protein-1 (MCP1) Biomarker Activity (AID 2283090). The settings on record: primary human HUVEC with PBMC; actives raise or lower the signal. The essentials: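 Values derive from bidirectional fitting of ELISA-measured MCP1 against DMSO controls. Readings were taken 24 h after dosing human vascular endothelial cells co-cultured with peripheral blood mononuclear cells under superantigen stimulation.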

Read-out in experiment [11]: E-selectin (Homo sapiens) (UniProt P16581)
The experiment is described as follows: BSK_SAg_Eselectin: BioMAP Diversity Plus: SAg Assay for Eselectin Biomarker Activity (AID 2283091). The settings on record: primary human HUVEC with PBMC; actives raise or lower the signal. The procedure, abridged:
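Human umbilical vein endothelial cells co-cultured with peripheral blood mononuclear cells, SAg system. E-selectin is measured by ELISA 24 h after dosing and fitted bidirectionally against DMSO. Cytotoxicity is checked by SRB staining of parallel cultures.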

Read-out in experiment [12]: Monokine induced gamma interferon (MIG), CXCL9 (gene 4283)
As to the kind of experiment: BSK_SAg_MIG: BioMAP Diversity Plus: SAg Assay for Monokine induced gamma interferon (MIG) Biomarker Activity (AID 2283092). The settings on record: primary human HUVEC with PBMC; actives raise or lower the signal. The procedure, abridged:
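Endothelial cells and PBMC were co-cultured, exposed to test chemicals, and sampled 24 h later. MIG was measured by ELISA, and responses were fitted in both directions relative to DMSO.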

Experiment [13] in a line: BSK_SAg_PBMCCytotoxicity: PBMC Cytotoxicity Assessment in the BioMAP Diversity Plus: SAg Assay (AID 2283093).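 Also: fitted both ways against DMSO so a hit may be loss or gain of signal.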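 As to AC50: PBMC superantigen activated with SEB plus TSST-1 one hour after compound addition.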 Conditions: primary human HUVEC with PBMC. The essentials:
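PBMC viability by Alamar Blue reduction, fluorescence read at 546/580 nm after 6 h dye exposure. Cells were dosed 1 h before SEB plus TSST-1 activation (20 ng/mL final each), then held 90 h; endothelial/PBMC human co-culture.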

A short description of experiment [14]: BSK_SAg_Proliferation: Cell Proliferation Assessment in the BioMAP Diversity Plus: SAg Assay (AID 2283095).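 Also: relative cell number as total protein by SRB absorbance in sub-confluent culture.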 Conditions: primary human HUVEC with PBMC. The procedure, abridged:
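Absorbance of sulforhodamine B at 560 nm reports total protein in a human vascular endothelial/PBMC co-culture after 96 h chemical exposure. Gain or loss of signal is fitted in both directions against DMSO.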

A short description of experiment [15]: BSK_SAg_SRB: Viability Assessment in the BioMAP Diversity Plus: SAg Assay (AID 2283096).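 Also: cells read one day after compound addition; hits may be either gain or loss of signal compared with DMSO.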 The settings on record: primary human HUVEC with PBMC. The essentials: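 Compounds were added to a human vascular co-culture of umbilical vein endothelium and PBMC. After 24 h, parallel cultures were fixed with 10% TCA, stained with 0.1% sulforhodamine B and read at 560 nm. Gain or loss of signal was fitted relative to DMSO.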

Read-out in experiment [16]: Interleukin-8 (IL8), CXCL8 (gene 3576)
The experiment is described as follows: BSK_SAg_IL8: BioMAP Diversity Plus: SAg Assay for Interleukin-8 (IL8) Biomarker Activity (AID 2283094). The settings on record: primary human HUVEC with PBMC; actives raise or lower the signal. The essentials: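 Chemicals were dosed onto a human endothelial–PBMC co-culture, and IL-8 was quantified by ELISA after 24 h. Both increases and decreases were fitted relative to DMSO.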

The AC50 is the midpoint of the concentration-response curve, whichever way the signal moves.

Sequence of Tumor necrosis factor (Homo sapiens) (P01375 whole entry, looked up): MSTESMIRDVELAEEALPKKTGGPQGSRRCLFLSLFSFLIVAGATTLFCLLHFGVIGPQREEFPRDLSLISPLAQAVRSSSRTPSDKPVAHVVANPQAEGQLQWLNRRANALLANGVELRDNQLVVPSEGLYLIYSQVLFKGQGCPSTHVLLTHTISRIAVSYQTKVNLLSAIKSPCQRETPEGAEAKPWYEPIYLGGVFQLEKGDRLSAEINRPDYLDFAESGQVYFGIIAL
Sequence of E-selectin (Homo sapiens) (P16581 whole entry, looked up): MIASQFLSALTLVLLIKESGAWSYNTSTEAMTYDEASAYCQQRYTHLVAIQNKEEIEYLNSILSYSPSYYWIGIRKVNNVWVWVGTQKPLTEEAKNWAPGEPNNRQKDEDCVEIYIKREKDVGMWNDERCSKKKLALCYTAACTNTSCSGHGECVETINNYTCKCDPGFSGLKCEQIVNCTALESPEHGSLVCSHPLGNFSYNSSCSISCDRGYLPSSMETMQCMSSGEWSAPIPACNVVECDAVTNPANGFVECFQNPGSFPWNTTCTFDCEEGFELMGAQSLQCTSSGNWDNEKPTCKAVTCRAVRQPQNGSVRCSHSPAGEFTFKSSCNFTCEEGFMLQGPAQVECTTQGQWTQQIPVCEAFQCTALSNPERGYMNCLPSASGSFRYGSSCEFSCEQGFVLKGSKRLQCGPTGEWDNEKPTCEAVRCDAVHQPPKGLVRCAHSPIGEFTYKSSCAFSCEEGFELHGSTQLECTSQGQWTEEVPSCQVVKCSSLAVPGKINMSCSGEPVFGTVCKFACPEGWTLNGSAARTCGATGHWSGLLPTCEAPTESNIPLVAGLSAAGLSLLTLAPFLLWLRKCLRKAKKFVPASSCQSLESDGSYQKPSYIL

Turning to `CC(=O)c1c(C)c([N+](=O)[O-])c(C(C)(C)C)c([N+](=O)[O-])c1C`, the result in experiment [1], in experiment [2], in [3], in experiment [4], in experiment [5] and in experiment [6] was inactive. In addition, the outcome in [7], in experiment [8], in experiment [9], in experiment [10], in experiment [11] and in experiment [12] was inactive. Besides, the outcome in experiment [13], in experiment [14] and in experiment [15] was inactive.

For the molecule `C1=CC2C3C=CC(C3)C2C1` (centres undefined), the result in experiment [1], in [2], in experiment [4], in [5], in experiment [6] and in [7] was inactive. Also, the outcome in experiment [8], in experiment [9], in experiment [10], in experiment [11], in [12] and in [13] was inactive. The outcome in [16], in experiment [14] and in [15] was inactive.

On to `O=C(Nc1ccc2c(O)c(N=Nc3ccc(N=Nc4ccc(S(=O)(=O)O)cc4)cc3)c(S(=O)(=O)O)cc2c1)c1ccccc1`, for which the result in experiment [1], in experiment [2], in experiment [4], in experiment [5], in [6] and in experiment [7] was inactive. For the same molecule, the outcome in [8], in [9], in experiment [10], in experiment [11], in experiment [12] and in experiment [13] was inactive. Moreover, the outcome in [14] and in experiment [15] was inactive.

On to `CC1(C)CCC[C@]2(C)[C@H]3CCO[C@]3(C)CC[C@@H]12`, for which the outcome in experiment [1], in [2], in [4], in [5], in [6] and in experiment [7] was inactive. Also, the result in [8], in experiment [9], in experiment [10], in experiment [11], in experiment [12] and in experiment [15] was inactive. For the same molecule, the AC50 was 36.6 µM (active) in experiment [8]; 26.4 µM (active) in experiment [11]; 31.8 µM (active) and 33.4 µM (active) in [13]; 33.6 µM (active) and 32.7 µM (active) in [14].

As for `c1ccc(Oc2ccccc2)cc1`, the result in [1], in [2], in [4], in [5], in experiment [6] and in experiment [7] was inactive. Further, the outcome in experiment [8], in [9], in [10], in experiment [11], in experiment [12] and in experiment [13] was inactive. The outcome in [14] and in experiment [15] was inactive.
